# High-throughput results from PubChem BioAssay.
# Compounds with a hit are over-represented: about 1.2% of the library has one in this group of screens.
# N-glyco inh: blocks N-linked glycosylation in D54 reporter cells; D54 ERlucT glycosylation luciferase reporter, 24 h; percent of 100 nM tunicamycin response; AID 588692; actives 0.23% (n = 360,000); reporter increase, % at 12.5 µM;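 active means mean luciferase reporter signal, scaled so untreated is 0 and the glycosylation-blocking control 100, at or above a set limit in every replicate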;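 further: luciferase carries N-glycosylation sites so blocking glycosylation raises the light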
# Casp6 inh: blocks human caspase-6 cleavage activity | P55212 | purified caspase-6, Z-VEID-R110 cleavage fluorescence | inhibition, % at 12.5 µM | actives 0.53% (n = 350,000) | AID 686996;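 active means mean inhibition across replicates at least about 35%, with every replicate also reaching that limit, limit read from the data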
# Target sequence (P55212 24-179 limits assumed): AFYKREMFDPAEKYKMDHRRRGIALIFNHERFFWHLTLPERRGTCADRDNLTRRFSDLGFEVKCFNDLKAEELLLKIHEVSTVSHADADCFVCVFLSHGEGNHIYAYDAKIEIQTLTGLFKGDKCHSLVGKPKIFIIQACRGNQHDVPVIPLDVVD
# Target sequence (P55212 194-293 limits assumed): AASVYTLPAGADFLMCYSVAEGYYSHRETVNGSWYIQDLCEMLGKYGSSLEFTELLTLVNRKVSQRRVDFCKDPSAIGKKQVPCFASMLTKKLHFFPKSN
# RAD54 branch: blocks human RAD54 Holliday junction branch migration | inhibition, % at 10.4 µM | Q92698 | FAM/BHQ fluorescence | actives 0.14% (n = 360,000) | AID 602329;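 active means mean normalized replicate activity at least 40 and at least half of replicates scoring 40 or more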;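 further: inhibitors cause a drop in the FAM fluorescence signal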
# NSD2 HMT inh: blocks human histone methyltransferase NSD2; O96028; NSD2 peptide methylation, AlphaScreen, 120 min; inhibition, % at 12.5 µM; actives 0.54% (n = 310,000); AID 743445; in the data active means inhibition above about 50%
# RAD52 inh: inhibitors of human RAD52 DNA annealing. P43351. recombinant RAD52 DNA annealing, FRET fluorescence. inhibition, % at 18.7 µM. actives 0.46% (n = 360,000);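 active means every replicate showing at least 50% inhibition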
# Hits are given with their value; – = inactive; · = not tested or not shown.
SMILES,N-glyco inh,Casp6 inh,RAD54 branch,NSD2 HMT inh,RAD52 inh
Cc1ccc(N2C(=O)NC(=O)/C(=C\c3cn(CC(=O)O)c4ccccc34)C2=O)cc1,–,–,–,–,–
C[N+](C)(C)Cc1ccccc1,–,75.7,–,·,–
O=C(O)[C@H]1[C@H](CO)[C@H]2Cn3c(ccc(C4=CCCCC4)c3=O)[C@@H]1N2C(=O)Cc1ccccn1,·,–,–,·,–
CCCNC(=O)N1[C@@H]2c3ccc(-c4ccccc4OC)c(=O)n3C[C@H]1[C@H](CO)[C@H]2C(=O)OC,·,–,–,·,–
Cc1cc(/C=C2\C(=O)NC(=O)N(c3ccc(F)cc3)C2=O)c(C)n1-c1cccc(C(=O)O)c1,–,–,–,–,–
COC(=O)[C@H]1[C@H](CO)[C@H]2Cn3c(ccc(C4=CCCCC4)c3=O)[C@@H]1N2C(=O)CC1CC1,·,–,–,·,–
CNC(=O)c1cccn(Cc2ccc(C(F)(F)F)cc2)c1=O,34.4,–,·,–,–
CN(c1ccc(O)cc1)c1ccc([N+](=O)[O-])c2nonc12,–,–,–,52.9,–
C[n+]1c(-c2ccccc2)c2cc(N)ccc2c2ccc(N)cc21,–,·,88.2,·,–
CN1CN(c2ccccc2)C2(CCN(CCCSc3ccccc3NC(=O)/C=C/c3ccccc3)CC2)C1=O,30.4,–,·,–,–
CCCN1CCc2cc(O)cc3c2[C@H]1Cc1ccc(O)c(O)c1-3,–,–,62.6,·,96.0
O=C1NC(=O)N(Cc2ccccc2)C(=O)/C1=C\c1ccco1,–,63.0,·,–,–
O=[N+]([O-])c1ccc(N2CCCCCC2)c2nonc12,–,–,–,–,–
Nc1ccc2ccc3cccc[n+]3c2c1,–,–,–,–,–
Cn1cccc1/C=C1\C(=O)NC(=O)N(Cc2ccccc2)C1=O,–,–,·,–,–
O=C1NC(=O)N(CCC2=CCCCC2)C(=O)/C1=C/c1cccs1,–,37.0,–,–,–
COC(=O)[C@@H]1[C@@H](CO)[C@@H]2Cn3c(ccc(C4=CCCC4)c3=O)[C@H]1N2CC1CCCC1,·,–,·,·,–
N#Cc1cccc(-c2ccc([C@@H]3[C@H](CO)N4CCCCN(C(=O)Cc5ccccc5)C[C@@H]34)cc2)c1,·,–,–,·,–
Cc1cccc(N2C(=O)NC(=O)/C(=C\c3cc(C)n(-c4sc5c(c4C#N)CCCC5)c3C)C2=O)c1C,–,·,·,60.4,·
O=C(O)c1cccc2c1NC(c1cccc([N+](=O)[O-])c1)C1CC(Sc3ccccc3[N+](=O)[O-])C(Cl)C21 (configuration not stated),–,54.2,·,–,–
O=C(CCc1ccccc1)N1Cc2cc(N3CCOCC3)ccc2-n2nncc2C1,–,–,–,·,–
CCN(CC)C(=O)c1ccc2c(c1)C1C(Cl)C(Sc3ccccc3[N+](=O)[O-])CC1C(C(=O)O)N2 (configuration not stated),–,·,·,–,·
CN1CCc2cc(O)cc3c2[C@H]1Cc1ccc(O)c(O)c1-3,–,–,–,·,94.7
CCOC(=O)c1c(-n2c(C)cc(C=C3C(=O)NC(=O)NC3=O)c2C)sc2c1CCCC2,–,·,–,–,·
COc1cc2c(cc1O)C[C@H]1c3c(cc(O)c(OC)c3-2)CCN1C,–,–,–,·,–
SMILES,N-glyco inh,Casp6 inh,RAD54 branch,NSD2 HMT inh,RAD52 inh
COCCCn1c(N)c(C(=O)NCc2ccco2)c2nc3ccccc3nc21,·,98.5,·,–,–
OCC[n+]1c2ccccc2nc2ccc(N3CCOCC3)cc21,–,–,–,82.4,–
COC(=O)[C@@H]1[C@@H](CO)[C@@H]2Cn3c(ccc(C4=CCCCC4)c3=O)[C@H]1N2Cc1cccnc1,·,–,–,·,–
Cc1cc(/C=C2\C(=O)NC(=O)N(c3ccccc3)C2=O)c(C)n1-c1ccc(C(=O)O)c(Cl)c1,–,38.1,–,–,–
COc1ccc(CN2C(=O)NC(=O)/C(=C/c3ccoc3)C2=O)cc1,–,67.4,–,–,–
O=C(O)Cn1cc(/C=C2\C(=O)NC(=O)N(Cc3ccco3)C2=O)c2ccccc21,–,74.5,·,–,–
N#CC1=C(N)Oc2c(c(=O)oc3ccccc23)C1c1ccc([N+](=O)[O-])o1 (configuration not stated),–,40.3,·,–,–
CCN(CC)C(=O)c1ccc2c(c1)C1C=CCC1C(C(=O)O)N2 (configuration not stated),–,39.6,–,·,–
O=C1NC(=O)N(Cc2ccco2)C(=O)/C1=C/c1cccn1CCOc1ccccc1Cl,–,58.5,·,–,–
COC(=O)[C@H]1[C@H](CO)[C@H]2Cn3c(ccc(-c4cccc(F)c4)c3=O)[C@@H]1N2C(=O)CC1CC1,·,–,–,·,–
